Experimental data: PubChem BioAssay (NCI)
The panel holds about 79,000 compounds, 15% with a hit somewhere; the sample as a whole holds those more often. Active and inactive are the calls of the source. Cut-off read from the data, not from the text of the source: active = growth inhibition above about 70%; inactive = the rest.

Assay: NCI Yeast Anticancer Drug Screen. Data for the mlh1 rad18 strain (AID 175)
Conditions: S. cerevisiae mlh1 rad18 strain growth inhibition; at 50.0 µM; stronger effect = higher value
Procedure: Growth inhibition of yeast strains with defined genetic alterations is measured as a screen for potential anti-cancer activity. Selected strains with alterations in DNA damage repair or cell cycle control were exposed to compounds and growth inhibition was measured relative to vehicle treated controls. The strain used in this assay is mlh1 rad18

Row | SMILES | growth inhibition
1 | Cc1ccc(-c2noc(CC(=O)c3ccc([N+](=O)[O-])cc3)n2)cc1 | 38.8% (inactive)
2 | CC/C(=C\c1cccc([N+](=O)[O-])c1)C(=O)O | -5.55% (inactive)
3 | NC(=O)NC(CCCN=C(N)N)C(=O)O (stereo not given) | -36.1% (inactive)
4 | COc1ccc(NC(=S)Nc2ccccn2)cc1 | 0.65% (inactive)
5 | COc1c(OC)c(OC)c2c(c1OC)c(=O)c1ccccc1n2C | -42.2% (inactive)
6 | c1ccc(N(c2ccccc2)c2ccccc2)cc1 | 4.05% (inactive)
7 | C=CCCCCCCCCC(=O)Cl | 11.1% (inactive)
8 | Nc1ccc(Nc2nc3ccccc3s2)c(O)c1 | 24.6% (inactive)
9 | COC(=O)C(C(=O)C(=O)NC1Nc2ccc(C)cc2S1)c1nc2ccc(Cl)cc2[nH]c1=O (stereo not given) | 28.9% (inactive)
10 | CCCN1CCc2cc(OC)c(OC)cc2C1Cc1ccc(OC)c(OC)c1 (stereo not given) | -5.7% (inactive)
11 | Cc1nc(-[n+]2nc(-c3ccccc3)nn2-c2ccccc2)sc1C | 7.4% (inactive)
12 | CC(C)CC(Br)C(=O)NC(CC(C)C)C(=O)O (stereo not given) | -23.2% (inactive)
13 | Cc1ccc(N2CCOC2=O)cc1N1CCOC1=O | -10.7% (inactive)
14 | Cc1c(Cl)cccc1N1C(=O)CC(Sc2ccccc2N)C1=O (stereo not given) | 3% (inactive)
15 | Cc1nc2c(Cl)c(Cl)ccc2s1 | 24.2% (inactive)
16 | COc1cc2c(cc1C1COc3cc4occc4cc3C1=O)OCO2 (stereo not given) | -25.6% (inactive)
17 | O=C(O)/C=C\C(=O)Nc1ccccc1NC(=O)/C=C/C(=O)O | -16.2% (inactive)
18 | Cc1ccccc1NC(=S)Nc1ccccn1 | 10.3% (inactive)
19 | Cn1/c(=N\N=C\C(=O)O)sc2ccccc21 | 10.1% (inactive)
20 | NC(=S)NS(=O)(=O)c1ccc(N)cc1 | 8.3% (inactive)

Row | SMILES | growth inhibition
21 | Cn1c2c(c3ccccc3c1=O)C(=O)c1ccccc1-2 | -23.7% (inactive)
22 | Clc1cccc(Cl)c1Br | 16.9% (inactive)
23 | N#[N+]c1c(O)cc(S(=O)(=O)O)c2ccccc12 | -10.4% (inactive)
24 | COC(=O)/C(=N\NC(=S)NN)C(C(=O)OC)C(=O)C(=O)Nc1cccc(C(F)(F)F)c1 (stereo not given) | 24.1% (inactive)
25 | CCCCCCCCOC(=O)C12Oc3ccc(-c4ccc5c(c4O)C(O)=C4C(=O)CC(C)C(O)C4(C(=O)OCCCCCCCC)O5)c(O)c3C(O)=C1C(=O)CC(C)C2O (stereo not given) | -54.6% (inactive)
26 | COC(=O)C/C(=C/C=C1/C(=O)ON=C1C)c1c(C)[nH]oc1=O | -16.9% (inactive)
27 | CC1=C(/C=C/C(C)=C/C=C/C(C)=C/C(=O)Nc2ccc(O)cc2)C(C)(C)CCC1 | -13.2% (inactive)
28 | CSc1nc(Br)nc2ncn(C3CC(Oc4ccc(C)cc4)C(COc4ccc(C)cc4)O3)c12 (stereo not given) | -4.75% (inactive)
29 | CCn1c2c(c3ccccc3c1=O)C(=O)c1ccccc1-2 | -49.4% (inactive)
30 | CC1(c2ccc3ccccc3c2)CCC(=O)O1 (stereo not given) | -4.8% (inactive)
31 | CC1(C)Oc2ccc3c(=O)cc(-c4ccc(F)cc4)oc3c2C1C(=O)O (stereo not given) | -28.8% (inactive)
32 | COc1cc2c(cc1-c1coc3cc(O)ccc3c1=O)OCO2 | -42.6% (inactive)
33 | CC(C)O/N=C/c1cc(NC(=S)OC(C)C)ccc1Cl | -57.5% (inactive)
34 | O=C(CCCCCCCCCCBr)OCc1ccccc1 | 5.9% (inactive)
35 | COc1ccc(C(=O)CC2CCCC(CC(=O)c3ccc(OC)cc3)N2C)cc1 (stereo not given) | 30.4% (inactive)
36 | CCN(CC)CCN(C)CC(=O)Nc1ccccc1C | 38.4% (inactive)
37 | CCOC(=O)C(C)Oc1ccccc1[N+](=O)[O-] (stereo not given) | -15.8% (inactive)
38 | CCCOC(=O)C(=O)C(C#N)c1ccccc1 (stereo not given) | 16.9% (inactive)
39 | Cc1ccc(OC2CC(n3cnc4ncnc(Cl)c43)OC2Oc2ccc(C)cc2)cc1 (stereo not given) | -33.8% (inactive)
40 | Cc1ccc(/C=N/Nc2ccccn2)s1 | 0.7% (inactive)
